Where a name gives a salt, the structure may show the parent alone. ± gives the standard deviation of the averaged measurements.
What was measured:
[1] = test system: Saccharomyces cerevisiae BY4741 SeMeCo community; test: mean cell size (pixel area) (pixels); higher = larger cells; conditions: 10 µM; 24 h; SM minimal medium
Summary of the method: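 Mean cell pixel area per well was measured in a four-plasmid fluorescent community of Saccharomyces cerevisiae BY4741, where every plasmid complements one auxotrophy and carries a fluorescent marker. Cells from an overnight preculture at OD600 = 1.0 were diluted to OD600 = 0.3 and dispensed at 70 µl into 384-well plates acoustically predosed with drug to a final 10 µM in SM medium. Incubation lasted 24 h, followed by paraformaldehyde fixation, automated confocal imaging and analysis in Harmony. Reported figures are averaged over 3 replicates. Same SeMeCo high-content imaging drug screen: Selleck FDA-approved drugs at 10 µM, 24 h in SM medium, 384-well plates, 3 replicates.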

[2] = test system: Saccharomyces cerevisiae BY4741 SeMeCo community; test: z-score of prototroph abundance vs DMSO median; higher = larger share of this subpopulation than in DMSO controls; conditions: 10 µM; 24 h; SM minimal medium; subpopulation (auxotrophy): Prototroph
Summary of the method: (§1)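 Automated confocal microscopy of paraformaldehyde-fixed cells was used to follow a Saccharomyces cerevisiae BY4741 community carrying four plasmids, each restoring one auxotrophy and encoding a distinct fluorescent protein. The community was pre-grown overnight to OD600 1.0, diluted to 0.3, and added at 70 µl to 384-well plates acoustically predosed with library drugs (10 µM final) for 24 h of growth in minimal SM medium. Single-auxotroph fluorescent strains set thresholds and autofluorescence correction, and each subpopulation's abundance was scored as a z-score against the vehicle-well median.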

[3] = test system: Saccharomyces cerevisiae BY4741 SeMeCo community; test: z-score of subpopulation abundance vs DMSO median, subpopulation auxotrophic for M; higher = larger share of this subpopulation than in DMSO controls; conditions: 10 µM; 24 h; SM minimal medium; subpopulation (auxotrophy): M
Summary of the method: as §1

[4] = test system: Saccharomyces cerevisiae BY4741 SeMeCo community; test: z-score of subpopulation abundance vs DMSO median, subpopulation auxotrophic for L; higher = larger share of this subpopulation than in DMSO controls; conditions: 10 µM; 24 h; SM minimal medium; subpopulation (auxotrophy): L
Summary of the method: as §1

[5] = test system: Saccharomyces cerevisiae BY4741 SeMeCo community; test: z-score of subpopulation abundance vs DMSO median, subpopulation auxotrophic for U; higher = larger share of this subpopulation than in DMSO controls; conditions: 10 µM; 24 h; SM minimal medium; subpopulation (auxotrophy): U
Summary of the method: as §1

[6] = test system: Saccharomyces cerevisiae BY4741 SeMeCo community; test: z-score of subpopulation abundance vs DMSO median, subpopulation auxotrophic for H; higher = larger share of this subpopulation than in DMSO controls; conditions: 10 µM; 24 h; SM minimal medium; subpopulation (auxotrophy): H
Summary of the method: as §1

[7] = test system: Saccharomyces cerevisiae BY4741 SeMeCo community; test: z-score of subpopulation abundance vs DMSO median, subpopulation auxotrophic for LU; higher = larger share of this subpopulation than in DMSO controls; conditions: 10 µM; 24 h; SM minimal medium; subpopulation (auxotrophy): LU
Summary of the method: as §1

[8] = test system: Saccharomyces cerevisiae BY4741 SeMeCo community; test: z-score of subpopulation abundance vs DMSO median, subpopulation auxotrophic for LM; higher = larger share of this subpopulation than in DMSO controls; conditions: 10 µM; 24 h; SM minimal medium; subpopulation (auxotrophy): LM
Summary of the method: as §1

[9] = test system: Saccharomyces cerevisiae BY4741 SeMeCo community; test: z-score of subpopulation abundance vs DMSO median, subpopulation auxotrophic for HM; higher = larger share of this subpopulation than in DMSO controls; conditions: 10 µM; 24 h; SM minimal medium; subpopulation (auxotrophy): HM
Summary of the method: as §1

[10] = test system: Saccharomyces cerevisiae BY4741 SeMeCo community; test: z-score of subpopulation abundance vs DMSO median, subpopulation auxotrophic for HU; higher = larger share of this subpopulation than in DMSO controls; conditions: 10 µM; 24 h; SM minimal medium; subpopulation (auxotrophy): HU
Summary of the method: as §1

[11] = test system: Saccharomyces cerevisiae BY4741 SeMeCo community; test: z-score of subpopulation abundance vs DMSO median, subpopulation auxotrophic for UM; higher = larger share of this subpopulation than in DMSO controls; conditions: 10 µM; 24 h; SM minimal medium; subpopulation (auxotrophy): UM
Summary of the method: as §1

[12] = test system: Saccharomyces cerevisiae BY4741 SeMeCo community; test: z-score of subpopulation abundance vs DMSO median, subpopulation auxotrophic for HL; higher = larger share of this subpopulation than in DMSO controls; conditions: 10 µM; 24 h; SM minimal medium; subpopulation (auxotrophy): HL
Summary of the method: as §1

[13] = test system: Saccharomyces cerevisiae BY4741 SeMeCo community; test: z-score of subpopulation abundance vs DMSO median, subpopulation auxotrophic for HLU; higher = larger share of this subpopulation than in DMSO controls; conditions: 10 µM; 24 h; SM minimal medium; subpopulation (auxotrophy): HLU
Summary of the method: as §1

[14] = test system: Saccharomyces cerevisiae BY4741 SeMeCo community; test: z-score of subpopulation abundance vs DMSO median, subpopulation auxotrophic for HLM; higher = larger share of this subpopulation than in DMSO controls; conditions: 10 µM; 24 h; SM minimal medium; subpopulation (auxotrophy): HLM
Summary of the method: as §1

[15] = test system: Saccharomyces cerevisiae BY4741 SeMeCo community; test: z-score of subpopulation abundance vs DMSO median, subpopulation auxotrophic for HUM; higher = larger share of this subpopulation than in DMSO controls; conditions: 10 µM; 24 h; SM minimal medium; subpopulation (auxotrophy): HUM
Summary of the method: as §1

[16] = test system: Saccharomyces cerevisiae BY4741 SeMeCo community; test: z-score of subpopulation abundance vs DMSO median, subpopulation auxotrophic for LUM; higher = larger share of this subpopulation than in DMSO controls; conditions: 10 µM; 24 h; SM minimal medium; subpopulation (auxotrophy): LUM
Summary of the method: as §1

[17] = test system: Saccharomyces cerevisiae BY4741 SeMeCo community; test: z-score of subpopulation abundance vs DMSO median, subpopulation auxotrophic for HLUM; higher = larger share of this subpopulation than in DMSO controls; conditions: 10 µM; 24 h; SM minimal medium; subpopulation (auxotrophy): HLUM
Summary of the method: as §1

| SMILES | mean cell size [1] | z-score of prototroph abundance [2] | z-score of subpopulation abundance [3] | z-score of subpopulation abundance [4] | z-score of subpopulation abundance [5] | z-score of subpopulation abundance [6] | z-score of subpopulation abundance [7] | z-score of subpopulation abundance [8] | z-score of subpopulation abundance [9] | z-score of subpopulation abundance [10] | z-score of subpopulation abundance [11] | z-score of subpopulation abundance [12] | z-score of subpopulation abundance [13] | z-score of subpopulation abundance [14] | z-score of subpopulation abundance [15] | z-score of subpopulation abundance [16] | z-score of subpopulation abundance [17] |
| --- | --- | --- | --- | --- | --- | --- | --- | --- | --- | --- | --- | --- | --- | --- | --- | --- | --- |
| NC(=NCCCCCCN=C(N)N=C(N)Nc1ccc(Cl)cc1)N=C(N)Nc1ccc(Cl)cc1 [Chlorhexidine?2HCl] | 11.38 ± 0.084 | 1.92 | -3.42 | 0.63 | -2.8 | 2.59 | -1.64 | 0.28 | -2.23 | 0.25 | -3.13 | 2.14 | 3.88 | 0.93 | -0.7 | 2.03 | 4.27 |
| CCN(CC)CC#CCOC(=O)C(O)(c1ccccc1)C1CCCCC1 (configuration not stated) [Oxybutynin] | 12.5 ± 0.29 | -0.02 | -0.18 | -0.14 | 0.19 | -0.43 | -0.54 | -0.42 | -0.23 | 0.37 | -0.47 | -0.47 | -0.2 | -0.46 | 0.54 | -0.32 | 1 |
| CO/N=C(\C(=O)N[C@@H]1C(=O)N2C(C(=O)O)=C(CSC(=O)c3ccco3)CS[C@H]12)c1csc(N)n1 [Ceftiofur] | 12.28 ± 0.045 | -0.44 | -0.46 | -0.31 | 0.57 | 0.28 | 0.54 | -0.51 | -0.13 | 0.47 |  | 0.39 | -0.05 | 0.23 | 0.28 | -0.02 | 0.07 |
| O=C1OC(CN2CCOCC2)CN1/N=C/c1ccc([N+](=O)[O-])o1 (configuration not stated) [Furaltadone HCl] | 12.75 ± 0.12 | 0.34 | 0.83 | -0.94 | 0.25 | -0.56 | -0.14 | -0.57 | 0.11 | -0.63 | 0.47 | -0.67 | -0.79 | -0.4 | -0.1 | -0.33 | -0.39 |
| CC1=C[C@H]2C(=O)O[C@H]3C[C@@H](C/C=C(\C)C[C@@H](C)/C=C/C=C4\CO[C@H](/C1=N\O)[C@@]42O)O[C@@]1(CC[C@H](C)[C@@H](C)O1)C3.CC[C@H]1O[C@]2(CC[C@@H]1C)C[C@@H]1C[C@@H](C/C=C(\C)C[C@@H](C)/C=C/C=C3\CO[C@@H]4/C(=N\O)C(C)=C[C@@H](C(=O)O1)[C@]34O)O2 [Milbemycin Oxime] | 12.36 ± 0.099 | 0.31 | -1.4 | 0.14 | -0.74 | 2.17 | -0.7 | -0.44 | 0.15 | 0.42 | -1.12 |  | -0.11 | -0.22 | 0.03 | -0.87 | -0.41 |
| CO[C@@]1(NC(=O)C(C(=O)O)c2ccc(O)cc2)C(=O)N2C(C(=O)O)=C(CSc3nnnn3C)CO[C@@H]21 (some centres not stated) [Latamoxef sodium] | 12.7 ± 0.16 | 0.35 | 0.17 | -0.05 | -0.29 | 0.8 | -0.08 | -0.29 | -0.22 | 0 | -0.41 | -0.07 | 0.4 | 0.83 | -0.43 | -0.71 | 0.61 |
| Cn1c(=O)c2c(ncn2CC2OCCO2)n(C)c1=O [Doxofylline] | 12.2 ± 0.51 | 0.31 | -0.41 | 0.55 | -0.22 | -0.27 | 0.9 | 0.49 | -0.89 | -0.64 | -0.67 | 0.28 | -0.64 | -0.9 | -0.34 | -0.24 | -0.8 |
